Screens as filed in PubChem BioAssay.
ALR inh: human ALR oxidase inhibition via reduced H2O2; P55789; purified ALR, DTT oxidation, H2O2 HRP-luminol luminescence; inhibition, % (test concentration not listed); 290,000 compounds, 3.8% hits; AID 485317;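 active = mean replicate inhibition above about 79%, with every replicate also reaching it, limit read from the data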
Target sequence (P55789 whole entry, looked up): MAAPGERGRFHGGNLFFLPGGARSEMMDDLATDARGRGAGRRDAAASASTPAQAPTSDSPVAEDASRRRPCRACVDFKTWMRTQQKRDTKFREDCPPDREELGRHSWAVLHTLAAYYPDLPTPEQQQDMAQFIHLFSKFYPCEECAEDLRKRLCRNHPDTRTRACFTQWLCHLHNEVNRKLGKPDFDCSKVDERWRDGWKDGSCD
Casp6 inh: blocks human caspase-6 cleavage activity; P55212; purified caspase-6, Z-VEID-R110 cleavage fluorescence; inhibition, % at 12.5 µM; 350,000 compounds, 0.53% hits;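 active = mean inhibition across replicates at least about 35%, with every replicate also reaching that limit, limit read from the data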
Env fusion inh: HIV envelope-mediated fusion inhibition; HeLa-JRFL Env/CEM21 cell fusion, luciferase; inhibition, % at 12.3 µM; 360,000 compounds, 1.1% hits;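 active = mean replicate inhibition score of at least 50 and every replicate individually at or above 50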
F508del corr: correctors of CFTR F508del function in bronchial epithelial cells; CFBE cells, YFP halide quenching; stimulated with forskolin plus potentiator P3; % fluorescence drop versus neutral controls; 350,000 compounds, 0.36% hits; activity (quench increase), % at 7.58 µM; AID 720511;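 active = mean added fluorescence quench of at least 8% versus neutral control, with both replicates also reaching 8%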;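 note: cells transiently co-express mutant CFTR-F508del with the halide-sensitive YFP; corrector assay measuring rescue of mutant channel to the surface after 24 h compound exposure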
NSD2 HMT inh: inhibitors of human histone methyltransferase NSD2; NSD2 peptide methylation, AlphaScreen, 120 min; inhibition, % at 12.5 µM; 310,000 compounds, 0.54% hits; AID 743445; in the data active = inhibition above about 50%
PglD DTNB: inhibitors of Campylobacter jejuni PglD acetyltransferase; purified PglD enzyme, DTNB colorimetric CoA detection; AID 602405; 360,000 compounds, 0.098% hits; inhibition, % at 12.5 µM; in the data active = inhibition above about 16%, passing the limit was not always enough
Numbers stand for hits; 0 = inactive; ? = inconclusive; - = not tested or not shown; [ ] = remark or other dose. Shown are actives, neighbours in structure and some others; about 4.1% of the full set was active somewhere.

SMILES | ALR inh | Casp6 inh | Env fusion inh | F508del corr | NSD2 HMT inh | PglD DTNB
COc1cc(/C=N/Nc2ncc(C(F)(F)F)cc2Cl)cc(OC)c1O | 99 | - | 0 | - | 0 | -
CCN1CCN(C(=O)c2cc3c(=O)n(C)c4ccccc4c3n2C)CC1 | 0 | 0 | 0 | 0 | - | 0
C[C@H]1CN([C@@H](C)CO)C(=O)c2cc(NC(=O)CCCCCC(=O)Nc3ccccc3N)ccc2O[C@@H]1CN(C)S(=O)(=O)c1ccccc1 | - | 0 | - | 0 | - | -
COc1ccc([C@@H]2[C@@H]3C(=O)N(C(C)(C)C)C(=O)[C@@H]3[C@]3(Cc4ccccc4)C(=O)N(c4ccccc4)C(=O)N23)cc1 | 0 | 0 | 0 | 0 | - | 0
CC1=NN(c2ccccc2)C(=O)C1C(=O)c1ccccc1 (configuration not stated) | - | 0 | 0 | - | 0 | -
Cc1noc(C)c1S(=O)(=O)N(C)C[C@H]1Oc2ccc(NC(=O)Cc3ccccc3)cc2CC(=O)N([C@@H](C)CO)C[C@@H]1C | - | - | 0 | 0 | - | 0
S=C(NCc1cccnc1)Nc1cccc2ccccc12 | 0 | 0 | 0 | - | 0 | 0
C[C@H](CO)N1C[C@H](C)[C@H](CN(C)C(=O)c2ccncc2)Oc2ncc(C#CC3CC3)cc2C1=O | - | - | 0 | 0 | - | -
Cn1nc(CC(=O)NCc2ccc(C(F)(F)F)cc2)c2ccccc2c1=O | 0 | - | 70.5 | - | 0 | 0
C=CCN(Cc1ccc(OC)c(OC)c1)C(=O)c1cc2cc(F)ccc2[nH]1 | 0 | 0 | 76.1 | 0 | 0 | -
Cc1nc(NC(=O)CSC2=NCCS2)sc1C(=O)N(C)C | 98.6 | 0 | 0 | 0 | 0 | 0
C[C@@H]1CCCCO[C@@H](CN(C)Cc2ccc(C(F)(F)F)cc2)[C@H](C)CN([C@@H](C)CO)C(=O)c2cc(NC(=O)Nc3ccc4c(c3)OCO4)ccc2O1 | - | 0 | 55[16.7 µM] | 0 | - | 0
O=C(C1=C(O)/C(=C/c2ccc(O)cc2)CCC1)C(F)(F)F | 99 | - | - | - | - | 0
CCC(=O)NCCc1nc(-c2ccccc2)no1 | 0 | 0 | 60 | 0 | - | 0
O=C(CN(C(=O)c1csnn1)c1ccc(Cl)cc1)NC1CCCC1 | 0 | 0 | 0 | 0 | 0 | 0
COc1ccc2c3c([nH]c2c1)[C@H](CO)N(Cc1ccccc1F)CC31CCN(CC2CC2)CC1 | - | 0 | - | 0 | - | -
CN1CCN(C(=O)C[C@@H]2C[C@H]3c4cc(NC(=O)Nc5ccccc5F)ccc4O[C@H]3[C@H](CO)O2)CC1 | - | - | 0 | 0 | - | 0
Nc1nc(CSc2ncn(-c3ccccc3)n2)cs1 | 97.9 | 0 | - | 0 | 0 | -
Cc1ccc(S(=O)(=O)N[C@H]2CC[C@H](CCn3cc(-c4cccnc4)nn3)O[C@@H]2CO)cc1 | - | 0 | 0 | 0 | - | 0
CC(C)n1c(-c2ccc(C(C)(C)C)cc2)n[nH]c1=S | 82 | - | 0 | - | 0 | 0
Cc1cccc(Cn2nc(C)c(NC(=O)c3ccc(F)cc3)c2C)c1 | 0 | 0 | 0 | 0 | 0 | -
CCC(C)NC(=O)c1ccc(CSCc2ccccc2Cl)o1 (configuration not stated) | 0 | 0 | 0 | 0 | 0 | 0
Nc1ccc2oc(-c3ccccn3)nc2c1 | ? | - | 0 | - | 0 | 0
Nc1nc(Cl)cc(N2CCC(c3cc(-c4ccc(Cl)cc4Cl)n[nH]3)CC2)n1 | 0 | - | 101.5 | - | 0 | 0
CO[C@H]1CN(C)C(=O)c2ccc(NC(=O)c3ccccc3)cc2OC[C@H](C)N(CC2CC2)C[C@H]1C | - | 0 | 0 | 0 | - | 0
SMILES | ALR inh | Casp6 inh | Env fusion inh | F508del corr | NSD2 HMT inh | PglD DTNB
Cc1nc(C#N)c(N/N=C/c2c(F)cccc2Cl)o1 | 98.3 | 0 | 0 | 0 | - | 0
Cc1nonc1C(=O)N/N=C/c1ccc(O)c(O)c1 | 0 | - | 0 | - | 0 | 0
CCCCn1c(N)c(N(CCOC)C(=O)c2cc(-c3ccco3)nc3ccccc23)c(=O)[nH]c1=O | 0 | 61 | 0 | 0 | 0 | 0
O=C(OCCc1ccccc1)c1cc(O)c(O)c(O)c1 | 99 | 0 | 0 | 0 | - | 0
CN(C)CC#Cc1ccc([C@H]2[C@H](CO)N3CCCCN(C(=O)Nc4ccccc4F)C[C@@H]23)cc1 | - | - | - | 0 | - | 0
CCC(C(=O)O)n1cnc2scc(-c3ccc(C)c(C)c3)c2c1=O (configuration not stated) | 93 | 0 | 0 | 0 | 0 | 0
CCNc1nc(Oc2ccc(C(=O)OC)cc2)nc(N(C)C)n1 | 0 | - | - | - | 0 | -
CCCOc1cccc(C(=O)N/N=C/c2coc3ccccc3c2=O)c1 | 96.9 | 0 | 0 | 0 | 0 | 0
CCOc1cccc(/C=C(/C#N)c2nc3ccccc3[nH]2)c1OCC(=O)O | 98 | 45 | 0 | 0 | 0 | 0
COc1cc(C#CC#CCN2CCCCC2)ccc1O | 99.2 | - | 0 | - | 0 | 0
